# Where “and” joins values, the source holds several entries; their conditions need not be identical. Equal entries are not always repeated. For part of these data: Entries with a potency or affinity are not part of this list. Calls of active or inactive are those of the source.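 Rule for the calls, unless noted: active = dose curve with midpoint inside tested range, moderate steepness, plateau gap beyond fit error, low compound glow and bead-link interference; inactive = the rest.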
# Experiments:
# [1] = molecular target: Ras-related C3 botulinum toxin substrate 1 (Homo sapiens) (UniProt P63000); assay: inhibition of wildtype Rac1 nucleotide loading – biochemical, multiplex bead flow cytometry, dose response (AID 1340); conditions: GST-Rac1 beads, Bodipy-FL-GTP binding; at 100 µM (top of the series) unless noted
# [2] = molecular target: Cell division control protein 42 homolog (Homo sapiens) (UniProt P60953); assay: inhibition of fluorescent GTP binding to wildtype Cdc42 – biochemical, multiplex bead flow cytometry, Bodipy-FL-GTP, dose response (AID 1334;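 active = fitted half-maximal concentration within the tested range, moderate curve steepness, significant signal drop, and little compound fluorescence or bead-linkage interference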); conditions: bead-based flow cytometry, Bodipy-FL-GTP binding to GST-Cdc42; at 100 µM (top of the series) unless noted
# [3] = molecular target: GTPase HRas (Homo sapiens) (UniProt P01112); assay: Ras wt fluorescent GTP loading blockade – biochemical, wildtype, multiplex bead flow cytometry, dose response (AID 1335;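 active = fitted half-maximal concentration within 10 nM to 100 µM, steepness 0.5 to 2, significant signal drop, low assay interference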); conditions: bead-based flow cytometry, Bodipy-GTP binding to GST-Ras; at 100 µM (top of the series) unless noted
# [4] = tested on: Ras-related protein Rab-7a (dog), GTP binding; assay: blockers of fluorescent GTP binding to Rab7 – biochemical, wildtype, multiplex bead flow cytometry, dose response (AID 1336; call rule not given here)
# [5] = molecular target: GTPase HRas (Homo sapiens) (UniProt P01112); assay: blockade of GTP loading onto mutant Ras – biochemical, activated mutant, multiplex bead flow cytometry, dose response (AID 1341;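 active = dose-response curve with midpoint inside the tested range, moderate steepness, significant amplitude and little compound fluorescence or bead-attachment interference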;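 note: GST-tagged constitutively activated Ras mutant immobilized on beads and multiplexed with other GTPases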)
# [6] = hit retest on RPL19A-GFP reporter strain – cell-based, S. cerevisiae, flow cytometry, cherry picks, mother/daughter gates, confirmation (AID 2270;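 active = GFP response below 50% of the DMSO control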); conditions: 3 h, at 10 µM, stronger effect = lower value, 100 = same GFP as DMSO wells
# [7] = yeast TOR pathway reporter LAP4-GFP change – cell-based, cherry picks, flow cytometry, mother/daughter gates, confirmation (AID 2271;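 active = GFP response above 150% of the DMSO control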;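 note: ratio of sample to DMSO plate mean so 100% equals DMSO level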); conditions: S. cerevisiae LAP4-GFP strain, 3 h, at 10 µM, stronger effect = higher value, 100 means same as DMSO control
# [8] = TOR pathway reporter MEP2-GFP, retest of hits – S. cerevisiae, flow cytometry GFP, cherry picks, confirmation (AID 2272;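 active = GFP response above 150% of the DMSO control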;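 note: ratio of well signal to plate DMSO mean so 100% equals DMSO level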); conditions: S. cerevisiae MEP2-GFP strain, 3 h, at 10 µM, stronger effect = higher value
# [9] = yeast AGP1-GFP fluorescence change, single-dose – cell-based, flow cytometry, S. cerevisiae, cherry picks, confirmation (AID 2273;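 active = GFP response above 150% of the DMSO level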;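 note: median GFP channel fluorescence over the whole cell population gate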); conditions: S. cerevisiae AGP1-GFP strain, 3 h, at 10 µM
# [10] = TOR pathway CIT2 reporter hit retest – S. cerevisiae, GFP fusion, cherry picks, mother/daughter gates, confirmation (AID 2274;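 active = GFP response above 150% of the DMSO level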); conditions: S. cerevisiae CIT2-GFP strain, flow cytometry, 3 h, at 10 µM, stronger effect = higher value
# [11] = measured here: daughter cell gate
# [12] = measured here: mother cell gate
# Sequence of GTPase HRas (Homo sapiens) (P01112 whole entry, looked up): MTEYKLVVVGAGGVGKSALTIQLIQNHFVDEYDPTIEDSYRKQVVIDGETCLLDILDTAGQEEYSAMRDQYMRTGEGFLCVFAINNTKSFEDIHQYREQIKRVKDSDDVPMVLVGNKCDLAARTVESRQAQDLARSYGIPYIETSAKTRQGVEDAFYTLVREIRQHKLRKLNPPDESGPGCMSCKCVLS
# Sequence of Cell division control protein 42 homolog (Homo sapiens) (P60953 whole entry, looked up): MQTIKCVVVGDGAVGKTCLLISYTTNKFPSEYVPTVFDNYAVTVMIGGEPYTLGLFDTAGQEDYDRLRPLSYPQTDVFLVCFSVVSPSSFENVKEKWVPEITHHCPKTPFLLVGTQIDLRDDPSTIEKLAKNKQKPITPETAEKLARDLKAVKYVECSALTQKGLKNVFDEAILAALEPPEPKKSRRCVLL
smiles,measurement,setting,value
O=C(/C=C/c1ccco1)Nc1ccc(-c2nc3ccccc3[nH]2)cc1,"GTP binding signal, raw median fluorescence (lower = inhibition) (MCF (arbitrary fluorescence units))",[1],273
OC(CNCCc1ccc(Cl)cc1)COc1ccc2ccccc2c1 (stereo unspecified),"fluorescence, percent of control (lower = inhibition)",[2],40.2%
same,"GTP binding, percent of control",[3],85.7%
same,outcome,[4],inactive
same,outcome,[5],inactive
O=C(O)c1cc(Sc2ccc(Cl)cc2)nc2ccccc12,"fluorescence, percent of control (lower = inhibition)",[2],55.8%
same,"GTP binding, percent of control",[3],81.1%
same,outcome,[4],inactive
same,"GTP binding signal, raw median fluorescence (lower = inhibition) (MCF (arbitrary fluorescence units))",[1],29
same,outcome,[5],inactive
O=C(O)c1ccccc1Sc1ncnc2sc3c(c12)CCC3,"GTP binding, percent of control",[3],118%
same,outcome,[5],inactive
CCOC(=O)c1cc([N+](=O)[O-])c([N+](=O)[O-])cc1NC(C)=O,"GTP binding, percent of control",[3],75%
same,outcome,[4],inactive
same,"GTP binding signal, raw median fluorescence (lower = inhibition) (MCF (arbitrary fluorescence units))",[1],241
same,outcome,[5],inactive
CCOc1ccccc1-c1c2cc(O)c(=O)cc-2oc2cc(O)c(O)cc12,"GTP binding signal, raw median fluorescence (lower = inhibition) (MCF (arbitrary fluorescence units))",[1],184
COc1cc(OC)c(-c2c3cc(O)c(=O)cc-3oc3cc(O)c(O)cc23)cc1OC,"GTP binding signal, raw median fluorescence (lower = inhibition) (MCF (arbitrary fluorescence units))",[1],480
Cc1cc(C)c(C)c(C(=O)c2ccccc2C(=O)O)c1C,"GTP binding, percent of control",[3],122%
same,outcome,[4],inactive
same,outcome,[5],inactive
Cc1ccc(SC(CC(=O)c2ccc(C(C)(C)C)cc2)C(=O)O)cc1 (stereo unspecified),"fluorescence, percent of control (lower = inhibition)",[2],26.6%
same,"GTP binding, percent of control",[3],72.6%
same,outcome,[4],inactive
same,"GTP binding signal, raw median fluorescence (lower = inhibition) (MCF (arbitrary fluorescence units))",[1],240
same,outcome,[5],inactive
same,GFP response vs DMSO,[6],95.8% (inactive)
same,GFP response vs DMSO,[6]; [11],94%
same,GFP response vs DMSO,[6]; [12],97.3%
same,GFP response relative to DMSO,[7],106% (inactive)
same,GFP response relative to DMSO,[7]; measured here: daughter cell gate response,103%
same,GFP response relative to DMSO,[7]; measured here: mother cell gate response,111%
same,GFP response vs DMSO,[8],94.4% (inactive)
same,"GFP response, % of DMSO",[9],99.3% (inactive)
same,"GFP response, % of DMSO",[10],92.2% (inactive)
same,"GFP response, % of DMSO",[10]; [11],90.5%
same,"GFP response, % of DMSO",[10]; [12],91.8%
CS(=O)(=O)c1ccc(C(=O)OCC(=O)NC(=O)C2CCCCC2)cc1[N+](=O)[O-],"GTP binding, percent of control",[3],76.2%
same,outcome,[4],inactive
same,"GTP binding signal, raw median fluorescence (lower = inhibition) (MCF (arbitrary fluorescence units))",[1],200
same,outcome,[5],inactive
COC(=O)c1cccnc1SCCc1ccccc1,"GTP binding, percent of control",[3],125%
same,"GTP binding signal, raw median fluorescence (lower = inhibition) (MCF (arbitrary fluorescence units))",[1],72.5
same,outcome,[5],inactive
CCc1ccc(NS(=O)(=O)c2ccc3[nH]cc(C(=O)N4CCc5ccccc54)c(=O)c3c2)cc1,"GTP binding, percent of control",[3],62.6%
same,outcome,[4],inactive
same,"GTP binding signal, raw median fluorescence (lower = inhibition) (MCF (arbitrary fluorescence units))",[1],167
same,outcome,[5],inactive
O=C(Nc1nnc(-c2ccc3c(c2)OCCO3)o1)c1ccc(Cc2ccccc2)cc1,"GTP binding, percent of control",[3],83.9%
same,outcome,[4],inactive
same,"GTP binding signal, raw median fluorescence (lower = inhibition) (MCF (arbitrary fluorescence units))",[1],144
same,outcome,[5],inactive
CCCN1C(=O)/C(=C/C=C2\N(CC)c3ccccc3C2(C)C)SC1=S,"GTP binding, percent of control",[3],127%
same,outcome,[4],inactive
same,"GTP binding signal, raw median fluorescence (lower = inhibition) (MCF (arbitrary fluorescence units))",[1],176
same,outcome,[5],inactive
COc1ccc(-c2cc(C#N)nc(N3CCNCC3)n2)cc1,"GTP binding, percent of control",[3],153%
same,outcome,[4],inactive
same,"GTP binding signal, raw median fluorescence (lower = inhibition) (MCF (arbitrary fluorescence units))",[1],182
same,outcome,[5],inactive
COc1cccc(NC(=O)COC(=O)/C=C/c2ccc(Cl)cc2Cl)c1,"fluorescence, percent of control (lower = inhibition)",[2],48.4%
same,"GTP binding, percent of control",[3],62%
same,outcome,[4],inactive
same,"GTP binding signal, raw median fluorescence (lower = inhibition) (MCF (arbitrary fluorescence units))",[1],180
same,outcome,[5],inactive
O=S(=O)(c1cccc(-c2nnc(SCc3ccc(Cl)cc3)o2)c1)N1CCCCC1,"GTP binding signal, raw median fluorescence (lower = inhibition) (MCF (arbitrary fluorescence units))",[1],182
NS(=O)(=O)c1ccc(N2N=C(c3ccccc3)CC2c2cccc(F)c2)cc1 (stereo unspecified),"GTP binding, percent of control",[3],50% and 86.8%
same,outcome,[4],inactive
same,"GTP binding signal, raw median fluorescence (lower = inhibition) (MCF (arbitrary fluorescence units))",[1],0 and 100
same,outcome,[5],inactive
O=C(NCc1cccs1)c1cccnc1C(=O)O,"GTP binding, percent of control",[3],84.2%
same,outcome,[4],inactive
same,"GTP binding signal, raw median fluorescence (lower = inhibition) (MCF (arbitrary fluorescence units))",[1],0
same,outcome,[5],inactive
CCCc1nc2c(=O)n(C)c(=O)nc-2n(C)n1,"GTP binding, percent of control",[3],84.4%
same,outcome,[4],inactive
same,outcome,[5],inactive
Cc1cccc(N=Cc2[nH]c3ccc(Br)c(Cl)c3c2O)c1,"GTP binding signal, raw median fluorescence (lower = inhibition) (MCF (arbitrary fluorescence units))",[1],240
Cc1cn2c(nc(=O)c3cccnc32)s1,"GTP binding signal, raw median fluorescence (lower = inhibition) (MCF (arbitrary fluorescence units))",[1],126
CCOc1ccc(/C=C2\SC(N3CCc4ccccc4C3)=NC2=O)cc1,"GTP binding, percent of control",[3],59.8%
same,outcome,[5],inactive
